# Most compounds without a hit are left out; they make up all but 6.7% or so of the library.
# C diff HTS: C. difficile growth inhibitors, primary screen, HTS. Clostridium difficile clinical isolate growth, OD600, 24 h; hits give low values. growth activity, negative = inhibition, % at 16 µg/mL (by protocol). AID 1259249, 2017. 86,000 tested, 0.25% active;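 active = mean growth activity at or below -80% and every replicate also at or below -80%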
# Pf Dd2 growth: P. falciparum Dd2 growth inhibitors, primary screen, SYBR Green fluorescence, single dose replicates. 72 h; hits give low values. AID 1159554, 2015. activity change, % at 10 µM. 94,000 tested, 2.3% active; in the data active = activity change below about -80%
# T cruzi growth: T. cruzi intracellular proliferation inhibitors, primary screen, cell-based, beta-gal Tulahuen parasites, NIH3T3 host, luminescence; 77,000 tested, 5.9% active; T. cruzi beta-gal in NIH3T3, GalScreen luminescence, 90 h; inhibition, % at 8.34 µM; AID 624255, 2012;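 active = mean inhibition above about 93%, with at least 55% of replicates each passing it, limit read from the data, passing the limit was not always enough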
# A number is an active result; n = inactive; x = no result shown; ! = not active in a repeat.
SMILES,C diff HTS,Pf Dd2 growth,T cruzi growth
C[C@H]1CN([C@@H](C)CO)S(=O)(=O)c2ccc(-c3cccnc3)cc2O[C@H]1CN(C)Cc1cncnc1,n,n,n
C[C@@H](O)C#Cc1ccc2c(c1)O[C@@H](CN(C)C(=O)Nc1ccccc1)[C@@H](C)CN([C@@H](C)CO)S2(=O)=O,n,n,n
C[C@@H]1CN([C@H](C)CO)C(=O)c2ccccc2-c2ccccc2CO[C@@H]1CN(C)S(=O)(=O)c1ccc(Cl)cc1,n,n,n
C[C@@H]1CN([C@@H](C)CO)C(=O)c2cccc(NC(=O)NC3CCCCC3)c2O[C@@H]1CN(C)Cc1ccc(Cl)c(Cl)c1,n,n,n
CCCN1[C@@H]2Cn3c(ccc(C4=CCCC4)c3=O)[C@H]1[C@@H](C(=O)NCCOC)[C@@H]2CO,n,n,n
COc1ccc(S(=O)(=O)Nc2ccc3c(c2)C(=O)N([C@@H](C)CO)C[C@@H](C)[C@@H](CN(C)C(=O)Nc2ccc(C(F)(F)F)cc2)OCCCC[C@H](C)O3)cc1,n,-87,n
Fc1ccccc1-c1ccc(C2[C@@H]3CN(Cc4ccccc4)C[C@H]2N3)cc1 (stereo partly specified),-98,n,x
C[C@@H]1CN([C@H](C)CO)C(=O)c2cc(NC(=O)CCC(F)(F)F)ccc2O[C@@H](C)CCCCO[C@H]1CN(C)Cc1ccc(Cl)c(Cl)c1,n,-83,n
C[C@@H]1CN([C@H](C)CO)C(=O)Cc2cc(NC(=O)Nc3ccc4c(c3)OCO4)ccc2O[C@@H]1CN(C)S(=O)(=O)c1cn(C)cn1,n,n,n
C[C@@H]1CCCCO[C@H](CN(C)C(=O)Nc2ccccc2)[C@@H](C)CN([C@@H](C)CO)C(=O)c2cc(NS(=O)(=O)c3ccc(Cl)cc3)ccc2O1,n,-89,n
Cc1noc(C)c1NC(=O)Nc1cccc2c1O[C@@H](CN(C)C(=O)Nc1ccccc1)[C@@H](C)CN([C@H](C)CO)C2=O,n,n,n
C[C@@H]1CN([C@@H](C)CO)C(=O)c2cc(NC(=O)c3ccncc3)ccc2O[C@@H](C)CCCCO[C@H]1CN(C)Cc1ccc(C(F)(F)F)cc1,n,-81,n
CC(=O)N1[C@@H](CO)[C@@H]2c3ccccc3N(S(=O)(=O)c3ccc(F)cc3)C[C@@H]21,n,n,n
O=C(N[C@H]1C=C[C@@H](CC(=O)N2CCc3ccccc3C2)O[C@H]1CO)C1CCOCC1,n,n,x
C[C@@H]1CN([C@@H](C)CO)C(=O)c2cc(NS(=O)(=O)c3cccs3)ccc2O[C@@H](C)CCCCO[C@H]1CN(C)Cc1ccc(C(F)(F)F)cc1,n,n,n
O=C(C[C@H]1C[C@@H]2c3cc(NC(=O)C4CCC4)ccc3O[C@@H]2[C@@H](CO)O1)NCC1CC1,n,n,n
C[C@@H]1CCCCO[C@H](CN(C)S(=O)(=O)c2ccc(Cl)cc2)[C@@H](C)CN([C@@H](C)CO)C(=O)c2cc(NC(=O)Nc3cccc4ccccc34)ccc2O1,n,-81,n
C[C@@H]1CN([C@@H](C)CO)C(=O)c2cccc(NC(=O)C3CC3)c2O[C@@H]1CN(C)C(=O)Nc1ccc(C(F)(F)F)cc1,n,-89,n
COc1ccc(C#Cc2cnc3c(c2)C(=O)N([C@@H](C)CO)C[C@@H](C)[C@H](CN(C)C(C)=O)O3)cc1,n,n,n
C[C@@H]1CN([C@H](C)CO)C(=O)c2cccc(NC(=O)C3CCCCC3)c2O[C@H]1CN(C)C(=O)Nc1ccccc1,n,n,n
C[C@@H]1CN([C@@H](C)CO)C(=O)c2cccc(NC(=O)CCCCCC(=O)Nc3ccccc3N)c2O[C@@H]1CN(C)Cc1ccc2c(c1)OCO2,n,-89,x
COc1ccc2c3c(n(C)c2c1)[C@@H](CO)N(Cc1ccncc1)CC31CCN(C(=O)NC(C)C)CC1,n,n,x
COC(=O)[C@H]1[C@H](CO)[C@H]2Cn3c(ccc(-c4cccc(F)c4)c3=O)[C@H]2N1C(C)=O,n,n,n
O=C(C1CC1)N1C[C@@H]2N[C@H](C1)C2c1ccc(-c2cccc(F)c2)cc1 (stereo partly specified),n,-81!,x
C/C=C/c1cccc(-c2nc(C(=O)N(C)C)cc3c2[C@@H](CCO)N([S@](=O)C(C)(C)C)C3)c1,n,n,x
COc1ccc(NC(=O)Nc2ccc3c(c2)C(=O)N([C@H](C)CO)C[C@H](C)[C@@H](CN(C)C(=O)Nc2cccc4ccccc24)OCCCC[C@@H](C)O3)cc1,n,n,n
CC(=O)Nc1ccc2c(c1)C(=O)N(C)[C@@H]1CC[C@H](CC(=O)N3CCc4ccccc4C3)O[C@@H]1CO2,n,n,n
